Measurements reported in PubChem BioAssay (NCI).
This is part of a sample that, as a whole, favours compounds with a hit. Of some 79,000 tested, about 15% had one in any assay. The source made the active and inactive calls. Rule as the data show it: active = growth inhibition above about 70%; inactive = the rest.

What was measured:
[1] = NCI Yeast Anticancer Drug Screen. Data for the rad52 strain (AID 147);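 also: 0% = growth of vehicle-treated control cultures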; conditions: S. cerevisiae rad52 mutant growth inhibition, hits give high values
Method in brief: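 Growth of repair-deficient yeast cells was compared between compound-treated and vehicle-treated cultures to give percent inhibition.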

[2] = NCI Yeast Anticancer Drug Screen. Data for the wt1 strain (AID 149);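 also: 0% = growth of vehicle-treated wt1 cultures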; conditions: S. cerevisiae wt1 strain (SPY 50644) growth inhibition, hits give high values
Method in brief: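 Yeast wt1 strain exposed to compounds; growth inhibition measured relative to vehicle-treated controls.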

[3] = NCI Yeast Anticancer Drug Screen. Data for the rad50EPP+ strain (AID 151);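 also: 0% = growth of vehicle-treated control cultures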; conditions: S. cerevisiae rad50 mutant strain, hits give high values
Method in brief: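 Measured: growth inhibition of rad50EPP+ yeast. Reference: vehicle-treated controls. Screen uses strains with defined genetic alterations in DNA damage repair or cell cycle control.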

[4] = NCI Yeast Anticancer Drug Screen. Data for the rad50 strain (AID 155);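 also: 0% = growth of vehicle-only cultures of the same strain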; conditions: S. cerevisiae rad50 strain growth inhibition, hits give high values
Method in brief: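 Yeast carrying a defined DNA repair defect were exposed to test compounds, and growth was compared with vehicle-treated controls to give percent inhibition.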

[5] = NCI Yeast Anticancer Drug Screen. Data for the mec2-1 strain (AID 157); conditions: S. cerevisiae mec2-1 strain, hits give high values
Method in brief: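 Compounds were applied to mec2-1 yeast cells. Their growth was then compared with that of vehicle-treated cultures to give growth inhibition.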

[6] = NCI Yeast Anticancer Drug Screen. Data for the rad14 strain (AID 159);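 also: 0% = growth of vehicle-treated control cultures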; conditions: S. cerevisiae rad14 strain growth inhibition, hits give high values
Method in brief: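 Yeast cells carrying a defined DNA-repair defect were exposed to compounds, and growth inhibition was calculated relative to vehicle-treated control cultures.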

[7] = NCI Yeast Anticancer Drug Screen. Data for the sgs1 mgt1 strain (AID 161);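 also: 0% = growth of cultures given vehicle only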; conditions: S. cerevisiae sgs1 mgt1 strain, hits give high values
Method in brief: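 Yeast cells carrying a defined DNA-repair defect were exposed to test compounds. Growth inhibition was measured relative to vehicle-treated controls.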

[8] = NCI Yeast Anticancer Drug Screen. Data for the CLN2oe strain (AID 163);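 also: 0% = growth of vehicle-only control cultures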; conditions: S. cerevisiae CLN2oe strain, hits give high values
Method in brief: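 Cells of an engineered yeast line with disturbed cell-cycle regulation are treated with compound. Inhibition of growth is then calculated relative to the vehicle-treated reference.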

[9] = NCI Yeast Anticancer Drug Screen. Data for the cln2 rad14 strain (AID 165);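 also: 0% = growth equal to vehicle treated cultures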; conditions: S. cerevisiae cln2 rad14 strain, hits give high values
Method in brief: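 Strain: cln2 rad14 yeast, altered in cell cycle control and DNA damage repair. Read-out: growth inhibition vs vehicle.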

[10] = NCI Yeast Anticancer Drug Screen. Data for the bub3 strain (AID 167); conditions: S. cerevisiae bub3 mutant strain, hits give high values
Method in brief: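 Compounds were applied to a genetically altered yeast strain carrying a cell-cycle control defect. Growth inhibition was scored against vehicle-treated controls.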

[11] = NCI Yeast Anticancer Drug Screen. Data for the wt2 strain (AID 169);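 also: 0% = growth of vehicle-treated yeast cultures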; conditions: S. cerevisiae wt2 strain growth inhibition, hits give high values
Method in brief: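 Growth of compound-treated yeast is measured and expressed as inhibition relative to vehicle-only controls.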

[12] = NCI Yeast Anticancer Drug Screen. Data for the mlh1 strain (AID 171);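 also: 0% = growth of vehicle-treated control cultures of the same strain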; conditions: S. cerevisiae mlh1 strain growth inhibition, hits give high values
Method in brief: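 Test agents were incubated with yeast bearing a defined DNA damage repair or cell cycle control alteration; values are growth inhibition normalised to vehicle-treated cultures.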

[13] = NCI Yeast Anticancer Drug Screen. Data for the sgs1 strain (AID 173);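 also: 0% = growth of vehicle-only control cultures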; conditions: S. cerevisiae sgs1 mutant, hits give high values
Method in brief: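 Strain with an altered DNA repair or cell cycle pathway exposed to compound. Growth then measured. Value = inhibition versus vehicle control.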

[14] = NCI Yeast Anticancer Drug Screen. Data for the mlh1 rad18 strain (AID 175); conditions: S. cerevisiae mlh1 rad18 strain growth inhibition, hits give high values
Method in brief: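 A repair-deficient yeast strain is exposed to test compound, and growth is scored relative to vehicle-treated controls.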

[15] = NCI Yeast Anticancer Drug Screen. Data for the rad18 strain (AID 177); conditions: S. cerevisiae rad18 mutant growth inhibition, hits give high values
Method in brief: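 DNA-repair-defective yeast; compound treatment; growth inhibition scored against vehicle.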

[16] = at 5.0 µM (retest, dose inferred, filed as 0.5)
[17] = at 50.0 µM (retest, dose inferred, filed as 5.0)

Measured: growth inhibition

C[C](C)(C)[Ge]([O][Ge]([c]1ccccc1)[c]1ccccc1)([O][Ge]([c]1ccccc1)[c]1ccccc1)[C](C)(C)C
inactive: [1]; at 1.2 µM 1% | [1]; at 3.7 µM 15% | [1]; at 11.0 µM 53% | [2]; at 1.2 µM -3% | [2]; at 3.7 µM 5% | [2]; at 11.0 µM 42% | [2]; at 33.0 µM 68% | [3]; at 1.2 µM 0% | [3]; at 3.7 µM 5% | [3]; at 11.0 µM 5% | [3]; at 33.0 µM 1% | [3]; at 100.0 µM -3% | [4]; at 1.2 µM -1% | [4]; at 3.7 µM 6% | [4]; [16] 12% | [4]; at 11.0 µM 42% | [4]; at 33.0 µM 63% | [4]; [17] 63% | [5]; at 1.2 µM 4% | [5]; at 3.7 µM 21% | [5]; [16] 29% | [5]; at 11.0 µM 60% | [5]; at 50.0 µM 65.8% | [6]; at 1.2 µM -4% | [6]; at 3.7 µM 1% | [6]; at 11.0 µM 23% | [6]; at 33.0 µM 46% | [6]; at 100.0 µM 57% | [7]; [16] 19% | [7]; at 50.0 µM 61.6% | [8]; at 1.2 µM 4% | [8]; at 3.7 µM 18% | [8]; at 11.0 µM 55% | [9]; [16] 26% | [9]; at 50.0 µM 67.8% | [10]; at 1.2 µM -4% | [10]; at 3.7 µM 4% | [10]; [16] 9% | [10]; at 11.0 µM 53% | [11]; at 1.2 µM -1% | [11]; at 3.7 µM 10% | [11]; at 11.0 µM 46% | [11]; at 33.0 µM 64% | [11]; at 100.0 µM 64% | [12]; at 1.2 µM 0% | [12]; at 3.7 µM 9% | [12]; at 11.0 µM 49% | [12]; at 33.0 µM 66% | [12]; at 100.0 µM 68% | [13]; at 1.2 µM 8% | [13]; at 3.7 µM 27% | [14]; [16] 48% | [15]; at 1.2 µM 4% | [15]; at 3.7 µM 20% | [15]; at 11.0 µM 56%
active: [1]; at 33.0 µM 74% | [1]; at 100.0 µM 78% | [2]; at 100.0 µM 75% | [4]; at 50.0 µM 71.9% | [4]; at 100.0 µM 71% | [5]; at 33.0 µM 80% | [5]; [17] 75% | [5]; at 100.0 µM 79% | [7]; [17] 80% | [8]; at 33.0 µM 74% | [8]; at 100.0 µM 81% | [9]; [17] 82% | [10]; at 33.0 µM 77% | [10]; [17] 79% | [10]; at 50.0 µM 76.7% | [10]; at 100.0 µM 79% | [13]; at 11.0 µM 71% | [13]; at 33.0 µM 78% | [13]; at 100.0 µM 76% | [14]; [17] 90% | [14]; at 50.0 µM 75.9% | [15]; at 33.0 µM 73% | [15]; at 100.0 µM 74%

CCCCN(CCCC)C(=O)/C=C/c1ccccc1
inactive: [1]; at 1.2 µM -12% | [1]; at 3.7 µM -9% | [1]; at 11.0 µM -11% | [1]; at 33.0 µM 18% | [2]; at 1.2 µM 0% | [2]; at 3.7 µM 3% | [2]; at 11.0 µM 11% | [2]; at 33.0 µM 10% | [3]; at 1.2 µM -7% | [3]; at 3.7 µM -20% | [3]; at 11.0 µM -2% | [3]; at 33.0 µM 14% | [3]; at 100.0 µM 33% | [4]; at 1.2 µM -15% | [4]; at 3.7 µM -12% | [4]; [16] 5% | [4]; at 11.0 µM -10% | [4]; at 33.0 µM 15% | [5]; at 1.2 µM -5% | [5]; at 3.7 µM -5% | [5]; [16] -1% | [5]; at 11.0 µM -6% | [5]; at 33.0 µM -4%
active: [1]; at 100.0 µM 93% | [2]; at 100.0 µM 82% | [4]; [17] 84% | [4]; at 50.0 µM 93.3% | [4]; at 100.0 µM 89% | [5]; [17] 85% | [5]; at 50.0 µM 92.2%
